Data on 40 molecules can be found in PubChem BioAssay (NCI).

Several values for one entry are separate records, joined by “and”; a condition that tells them apart may be missing. Identical values can stand only once. About 83,000 compounds went through this panel and 20% of them were active in at least one assay; those are over-represented in the sample as a whole.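 Activity criterion: percent growth below 10, measured after cells in 96-well plates were exposed to a single compound concentration for 48 hours.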 Activity calls are given as the source filed them.

The test relates to MDA-MB-468 breast. Kind of test: NCI-60 one-dose screen, 48 h (100 = growth as untreated, 0 = no growth, -100 = all killed). The conditions noted are these: 10 µM unless noted.
In the case of `CCN(CC)CCCC(C)Nc1ccc2ccc(Cl)cc2n1` (stereo not given), the growth is 77.8% (inactive).

In the case of `O=C(N/N=C/c1ccc2c(c1)OCO2)c1cnn2c1NC(c1ccccc1)C2` (stereo not given), the growth was 22.4% (inactive).

Consider `CCN(CC)CCNc1ccc(Cl)cc1Cl`, for which the growth was 108% (inactive).

Regarding `O=C(O)C1CSCN1` (stereo not given), the growth is 114% (inactive) and 95.5% (inactive).

For `O=C1OCC2=C1C(c1ccc3c(c1)OCO3)CC(=O)N2c1cccc(Cl)c1` (stereo not given), the growth is 88.1% (inactive).

Take `CCN(C(C)=O)c1ccc([N+](=O)[O-])cc1`: the growth is 103% (inactive).

In the case of `O=C(CCC(=O)N/N=C/c1ccccc1O)N/N=C/c1ccccc1O`, the growth is 62.8% (inactive).

For the molecule `CC(=Nc1ccccc1)C1=C(O)C(Cc2ccccc2)NC1=O` (stereo not given), the growth is 15.4% (inactive).

For `COc1ccc(-c2ccc(NC(=O)Nc3cccc(C(F)(F)F)c3)c(C)n2)cc1`, the growth is 27.5% (inactive).

As to `COCCn1cc(-c2nc(-c3cc4cccnc4n3C)cs2)c2cc(OC)ccc21`, the growth was -28% (active).

On to `Cc1c(C(N)=O)sc2c1c(=O)n(Cc1ccccc1)c1nnc(Nc3ccccc3)n21`, for which the growth is 108% (inactive).

For the molecule `O=c1oc2cc(OS(=O)(=O)C3CC3)ccc2c2c1CCCCCC2`, the growth is 39% (inactive).

As for `CC(C)NC(=O)OCC#CCOC(=O)NC(C)C`, the growth was 99.9% (inactive).

On to `CC1(C)C2=C(C(=O)N1Cc1ccccc1)C(c1ccco1)N(C(=O)C1CCC1)CCN2` (stereo not given), for which the growth is 112% (inactive).

As for `CC1=CC(=O)C(C(C)C)=CC1=Nc1cc(Br)c(O)c(Br)c1`, the growth is 44.7% (inactive).

`c1ccc(-c2oc(-c3ccccc3)c3ccccc23)cc1`: the growth was 109% (inactive).

As to `CNS(=O)(=O)Oc1ccc(-c2sc3cc(OS(=O)(=O)NC)ccc3c2C(=O)c2ccc(OCCN3CCCCC3)cc2)cc1`, the growth was 63.1% (inactive).

As for `COc1ccccc1CNCCCN1C(=O)c2ccc3c4c(ccc(c24)C1=O)C(=O)N(CCCN)C3=O`, the growth was -88.1% (active).

Consider `CCCCNCC(=O)Nc1ccc(C(=O)OCC)cc1`, for which the growth was 103% (inactive).

On to `COC(=O)C1C(O)C(C)C(O)C(C)C=C(C)C2=C3C(=C(C)C(=O)c4c(O)c(c(C)c(OC(C)=O)c43)NC(=O)C(C)=C/C=C\C(C)C(O)C(C)C1O)OCO2` (stereo not given), for which the growth was 106% (inactive).

`c1ccc(-n2nnnc2-c2cccc3ccccc23)cc1`: the growth is -22.5% (active).

Regarding `CC(C)C(=O)Nc1ccc(-c2nc(-c3cccc(O)c3)c(-c3ccnc(Br)c3)[nH]2)cc1`, the growth is 15.1% (inactive).

As to `O=C1NC(=O)/C(=C\c2ccncc2)N1`, the growth is 102% (inactive).

Turning to `COc1ccccc1Nc1nnc(-c2ccc(Cl)cc2)o1`, the growth was 14% (inactive).

Regarding `Oc1cccc2oc(=S)[nH]c12`, the growth is 105% (inactive).

For the molecule `CC(=O)OCCCCCCn1c2ccccc2c2c3c(c4c5ccccc5n(C)c4c21)C(=O)N(O)C3=O`, the growth is 90.4% (inactive).

Consider `C=C1C(=O)O[C@H]2[C@H]1CC/C(COC(=O)CCCCCCCC(=O)OC/C1=C/CC[C@@]3(C)O[C@H]3[C@H]3OC(=O)C(=C)[C@@H]3CC1)=C\CC[C@@]1(C)O[C@@H]21`, for which the growth is -21.6% (active).

For the molecule `Nc1ncc(-c2cnn(C3CCNCC3)c2)cc1-c1nc2cc(Cl)ccc2o1`, the growth was -94.3% (active).

As to `Cc1ccc(NC(=O)c2ccc(CN3CCN(C)CC3)c(I)c2)cc1Oc1ccc(-c2[nH]nc3ncnc(N)c23)cc1`, the growth is 105% (inactive).

As to `CC1(C)CC[C@]2(C(=O)O)CC[C@]3(C)C(=CC[C@@H]4[C@@]5(C)C/C(=C/c6cccnc6)[C@H](O)C(C)(C)[C@@H]5CC[C@]43C)[C@@H]2C1`, the growth is 4.01% [100 µM] (active).

`CC(=O)c1cc(Br)ccc1O`: the growth was 103% (inactive).

Regarding `CCOC(=O)C1=CN(C)C=C(C(=O)OCC)C1c1cc(Br)c(OCC)c(OC)c1`, the growth is 62.1% (inactive).

For the molecule `CN(C)CCOc1nc2c3cc([N+](=O)[O-])ccc3nn2c2ccccc12`, the growth is 60.2% (inactive).

For the molecule `CCC(C)NCc1ccccc1` (stereo not given), the growth is 100% (inactive).

For the molecule `C/C(=N\NC(=O)Nc1ccccc1)c1nnn(-c2ccc([N+](=O)[O-])cc2)c1C`, the growth was 104% (inactive).

With `O=C(COc1cccc2cccnc12)Nc1ccc(C(=O)/C=C/c2ccc(Cl)cc2)cc1`, the growth is 89.3% (inactive).

For the molecule `Cc1ccc2c(c1)O/C(=C\c1ccc([N+](=O)[O-])o1)C2=O`, the growth was 23.3% (inactive).

For the molecule `CCCCC[C@H]1CC=C2C(=O)C=C[C@@H]2CC=CCCCC(=O)O[C@@H](CCCCC)CC=C2C(=O)C=C[C@@H]2CC=CCCCC(=O)O[C@@H](CCCCC)CC=C2C(=O)C=C[C@@H]2CC=CCCCC(=O)O1`, the growth was 7.64% [8.75 µM] (active).

On to `COc1cc(C)ccc1Oc1nc(Nc2ccc(N3CCOCC3)cc2)ncc1N=Cc1cc(C(F)(F)F)cc(C(F)(F)F)c1`, for which the growth is 71% (inactive).

Take `CC(=O)O[C@H]1CC[C@]2(C)[C@H]3CC=C4[C@@H]5CC(C)(C)CC[C@]5(C(=O)OCC(COC(=O)C(Cl)Cl)(COC(=O)C(Cl)Cl)NC(=O)C(Cl)Cl)CC[C@@]4(C)[C@]3(C)CC[C@H]2C1(C)C`: the growth was 58.7% (inactive).
